Source: PubChem BioAssay
Only some compounds are listed: those with a hit (about 3.5% of all), similar ones and a draw of the others.
MITF inh = human MITF inhibition, primary screen. O75030. AlphaScreen MITF homodimerization, bead proximity signal. inhibition, % at 2.6 µM. 650,000 compounds, 0.91% hits. AID 1259374; in the data active = inhibition above about 50%;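 also: 0% = vehicle wells with protein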
FBW7 act = activators of human E3 ligase FBW7 | AlphaScreen FBW7–phospho-cyclin E peptide binding, activator screen | normalized activity (activation), % at 26.1 µM | 650,000 compounds, 0.13% hits; in the data active = normalized activity above about 1.9%;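 also: purified mutant Fbw7 with reduced substrate affinity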
Target sequence (Q969H0 whole entry, looked up): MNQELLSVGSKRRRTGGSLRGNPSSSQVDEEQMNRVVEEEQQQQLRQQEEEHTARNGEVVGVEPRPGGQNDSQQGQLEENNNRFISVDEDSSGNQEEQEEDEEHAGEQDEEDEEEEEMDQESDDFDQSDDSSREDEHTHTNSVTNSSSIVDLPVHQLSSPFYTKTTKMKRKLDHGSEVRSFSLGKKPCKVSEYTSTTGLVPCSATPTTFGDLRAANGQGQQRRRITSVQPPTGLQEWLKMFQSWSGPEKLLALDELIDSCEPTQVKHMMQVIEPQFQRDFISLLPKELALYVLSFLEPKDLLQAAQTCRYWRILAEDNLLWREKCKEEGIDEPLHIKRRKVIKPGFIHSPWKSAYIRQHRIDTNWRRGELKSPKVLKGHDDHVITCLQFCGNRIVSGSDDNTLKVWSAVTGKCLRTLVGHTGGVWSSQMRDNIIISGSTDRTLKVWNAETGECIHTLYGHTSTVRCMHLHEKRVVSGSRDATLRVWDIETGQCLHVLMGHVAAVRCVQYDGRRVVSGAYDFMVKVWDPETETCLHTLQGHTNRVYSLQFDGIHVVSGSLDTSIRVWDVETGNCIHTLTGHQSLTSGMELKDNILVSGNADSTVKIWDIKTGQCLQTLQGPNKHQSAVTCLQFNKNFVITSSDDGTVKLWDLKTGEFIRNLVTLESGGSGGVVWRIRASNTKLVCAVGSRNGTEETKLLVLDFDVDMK
TEAD-YAP block = TEAD-YAP interaction inhibition | HEK-TIYL cells, TEAD-Gal4/YAP UAS-luciferase luminescence | inhibition, % at 9.12 µM | 640,000 compounds, 1.4% hits | AID 1259422; in the data active = inhibition above about 32%;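 also: 0% = median of test compound wells and 100% = reference inhibitor wells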
GPR151 activ = activators of human GPR151; Q8TDV0; 650,000 compounds, 1% hits; activation, % at 11.2 µM; PathHunter beta-arrestin GPR151 cells, luminescence; in the data active = activation above about 4.9%;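 also: 0% = median of compound wells and 100% = cells with positive control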
GPR151 confirm = human GPR151 activation, confirmation screen | activation, % at 11.2 µM | 6,700 tested, under 10 active | AID 1508609 | GPR151 PathHunter beta-arrestin cells, luminescence, 90 min; % of EA-reagent control over plate median | shares compounds with GPR151 activ;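 active = mean percent activation across replicates above the confirmation screen cutoff of 4.91%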
GPR119 counter = activates human GPR119 in a GPR151 counter-screen; 6,700 compounds, 0.3% hits; AID 1508611; shares compounds with GPR151 activ; GPR119 PathHunter beta-arrestin cells, luminescence, 90 min; 0 = compound-well median, 100 = enzyme-acceptor control; activation, % at 11.2 µM;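 active = mean percent activation in the counterscreen above 29.09%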;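 also: counterscreen on off-target GPR119 to flag nonselective hits from the GPR151 activator screen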
Numbers without * were called inactive; x = no result given; ! = not confirmed by another sample.

SMILES | MITF inh | FBW7 act | TEAD-YAP block | GPR151 activ | GPR151 confirm | GPR119 counter
Cc1ccc(-c2[nH]ncc2CN2CCC(C(=O)N3CCCC3)CC2)cc1C | 6 | 0 | 6 | 0 | x | x
COc1cc(Nc2nc(-c3ccc(N4CCOCC4)nc3)nc3c2ncn3Cc2ccc(C(F)(F)F)cc2)cc(OC)c1OC | 8 | 0 | -7 | 6.6* | -1 | -7
CCOc1ccc(C2=C/C(=C\c3cccs3)C(=O)O2)cc1 | -1 | 0 | -18 | 0 | x | x
Cc1cc(NC2CC2)nc(Nc2ccc(-n3ccnc3)cc2)n1 | -9 | 0 | -12 | 5.3* | -1 | -11
O=C(C1CC1c1ccccc1)N1CCCCCC1 (stereo not drawn) | 8 | 0 | -18 | 1 | x | x
O=C(Nc1ccc(-c2ccn[nH]2)cc1)C1CCCN(Cc2cccc3nonc23)C1 (stereo not drawn) | 5 | 0 | 7 | -1 | x | x
CC(C)COCC(O)CCC(=O)NNC(=S)Nc1ccccc1 (stereo not drawn) | 2 | 0 | -5 | 6.5* | 1 | 14
CC(C)OCCCNC(=O)CC1C(=O)NCCN1C (stereo not drawn) | -1 | 0 | 1 | 5.8* | 0 | 4
O=C(Nc1nc2ccccc2s1)c1ccccc1O | -1 | 0 | -23 | 0 | x | x
Cc1c(/C=N/n2cnnc2)c2ccccc2n1CCOc1ccccc1Cl | -9 | 0 | 2 | 4 | x | x
CCN1C(=O)[C@H]2[C@H]3[C@H](O)[C@H](O)C/C(=N\OC/C=C(\C)CCC=C(C)C)[C@@H]3CC[C@H]2C1=O | 7 | 0 | x | 0 | x | x
COc1cc(CNc2ccc3ncc(-c4cccnc4)n3n2)cc(OC)c1OC | 5 | 0 | -17 | 7.8* | 1 | 4
c1csc(-c2nnc(N3CCOCC3)c3ccccc23)c1 | 5 | 0 | 6 | 5.9* | 0 | 2
COc1ccccc1OCCCOc1ccc(F)cc1 | -10 | 0 | -39 | 0 | x | x
NS(=O)(=O)c1ccc(NC(=O)COc2ncnc3scc(-c4ccccc4)c23)cc1 | -12 | 0 | -4 | 5.5* | -1 | 2
Cc1cccc(-c2cc(C(=O)Nc3ccc(F)c([N+](=O)[O-])c3)c3ccccc3n2)c1 | -7 | 0 | -7 | 5.7* | 1 | 18
COc1ccc(Oc2c(C(F)(F)F)oc3cc(OC(=O)c4c(OC)cccc4OC)ccc3c2=O)cc1 | 15 | 0 | 12 | 1 | x | x
O=C(Cn1cnc2ccccc21)N1CCOc2ccc(C(O)CCc3ccccc3)cc2C1 (stereo not drawn) | 6 | 1 | 13 | 0 | x | x
COc1ccc(-c2noc(CNC(=O)C(Cl)(Cl)Cl)n2)cc1 | -28 | 0 | -28 | 8.0* | -1 | -6
Cn1c(=O)c2c(nc(Cl)n2Cc2ccc(Cl)cc2)n(C)c1=O | 7 | 0 | -7 | 10* | 0 | 3
CCOc1ccccc1CN1CCN(C2CCCC2)CC1CCO (stereo not drawn) | 3 | 0 | -4 | 1 | x | x
O=C(Nc1ccccc1Br)c1c(O)c2cccc3c2n(c1=O)CC3 | -15 | 0 | 4 | 5.4* | -1 | -10
O=C(CCCC(=O)N(CC(=O)NC1CCCCC1)CC1CCCO1)Nc1ccccn1 (stereo not drawn) | -1 | 0 | 0 | 8.7* | 1 | 8
COC(=O)c1ccc(NC(=O)CSc2nnc(-c3ccc([N+](=O)[O-])cc3)n2C)cc1 | 0 | 0 | 7 | 2 | x | x
CCOc1ccccc1-c1nnc(SCC(=O)NCc2ccccc2)o1 | 8 | 0 | 2 | 6.9* | 0 | 11
NC(=O)CCC/C=C\C[C@@H]1[C@@H](/C=C/[C@@H](O)CCc2ccccc2)[C@H](O)C[C@@H]1O | -2 | x | x | 7.0* | 1 | 3
CCOC(=O)c1c(NC(=O)CSc2nc3ccccc3[nH]2)sc2c1CCCC2 | 2 | 0 | -24 | 6.3* | 0 | 0
COc1cc(NC(=O)CSc2ccc(C(=O)O)cn2)ccc1-n1cnnn1 | 8 | 0 | 10 | 8.2* | 0 | 3
